These results are taken from ChEMBL document CHEMBL3433997, “St. Jude Leishmania screening dataset” (2016).

The target of the assay is Hexose transporter 1 (Plasmodium falciparum) (UniProt O97467). Nature of the assay: ST_JUDE_LEISH: Cytotoxicity at 2uM final concentration against transgenic Leishmania Mexicana promastigotes LmPfHT that are glucose transport deficient and complemented with the Plasmodium falciparum hexose transporter. Activity is measured by DNA content using SYBR green in vitro. The assay is classed as functional.
`CCOc1cc(NCCSCc2nc[nH]c2C)nc2ccccc12`: the inhibition (as a rule, the drop in the measured response relative to a control, in per cent) was -0.61%.

For `CN1CCCC1CCOc1ccc2c(c1)N(C(=O)Nc1cc(Br)cc(C(F)(F)F)c1)CC2` (centres undefined), the inhibition is -2.4%.

Turning to `O=C(NC1CCCCCC1)C1CCCN(C(=O)c2ccc(O)c(-c3ccc(Cl)c(Cl)c3)c2)C1` (centres undefined), the inhibition worked out at 2.31%.

For `COc1cc(NC(=O)Nc2cccc3ccccc23)c(OC)cc1Cl`, the inhibition was found to be 5.78%.

Regarding `Cc1cccc2nc(-c3ccc(-c4ccc(NC(=O)NCc5cccc(F)c5)cc4)s3)[nH]c12`, the inhibition was determined as 9.74%.

In the case of `CC(C)(C)c1ccc(C(=O)Nc2cccc(Nc3c(C(=O)NCc4cccc(C(F)(F)F)c4)cnc4c(O)cccc34)c2)cc1`, the inhibition came out at 8.9%.

In the case of `CCNc1cc(C(=O)N[C@@H](Cc2ccccc2)[C@H](O)CNCCc2cc(OC)cc(OC)c2)cc(N2CCCCS2(=O)=O)c1`, the inhibition was found to be 4.2%.

As for `CC(C)NCc1ccc(-c2cccc(-c3nc4cc(C(F)(F)F)ccc4[nH]3)c2)cc1`, the inhibition was determined as 3.48%.

On to `COc1ccc(-c2ccc(CNCc3ccsc3)cc2)cc1S(=O)(=O)NCCN1CCCC1`, for which the inhibition worked out at 0.23%.

On to `O=C(COc1ccccc1)Nn1cnc2ccccc21`, for which the inhibition stood at 0.83%.

Consider `COc1ccc(-c2cnn3ccc(Nc4cc(OC)c(OC)c(OC)c4)nc23)cc1OC`, for which the inhibition amounted to 11.4%.

In the case of `COc1ccc2nccc(N3CCC(O)(CCNCc4ccc5c(n4)NC(=O)CO5)CC3)c2n1`, the inhibition was 3.33%.

As for `COc1ccc2nccc([C@@H](O)CN3CCC(NC(=O)C(c4cc5ccccc5o4)N4CCC(Cc5ccccc5)CC4)CC3)c2c1` (some centres undefined), the inhibition turned out to be 3.03%.

Regarding `Cc1cnn(-c2cccc(C(=O)NC3CCC(CCN4CCc5ccc(C#N)cc5CC4)CC3)c2)c1` (centres undefined), the inhibition turned out to be 6.24%.
